SMILES strings stand for the structures. Hit rate of the full screen: of about 310,000 compounds, about 2,200 (0.71%) showed an effect of 50% or more. The effect is printed as a negative number. The full list was thinned out, with strong results kept by preference.

The values below come from PMC4336329 (PLoS ONE, 2015).

The target of the assay is human ether-à-go-go-related gene (hERG) potassium channel (human, UniProt Q12809). The experiment in a line: primary screen, population patch clamp on CHO cells stably expressing hERG; higher = less effect of the substance.
human ether-à-go-go-related gene (hERG) potassium channel, sequence (Q12809 whole entry, looked up): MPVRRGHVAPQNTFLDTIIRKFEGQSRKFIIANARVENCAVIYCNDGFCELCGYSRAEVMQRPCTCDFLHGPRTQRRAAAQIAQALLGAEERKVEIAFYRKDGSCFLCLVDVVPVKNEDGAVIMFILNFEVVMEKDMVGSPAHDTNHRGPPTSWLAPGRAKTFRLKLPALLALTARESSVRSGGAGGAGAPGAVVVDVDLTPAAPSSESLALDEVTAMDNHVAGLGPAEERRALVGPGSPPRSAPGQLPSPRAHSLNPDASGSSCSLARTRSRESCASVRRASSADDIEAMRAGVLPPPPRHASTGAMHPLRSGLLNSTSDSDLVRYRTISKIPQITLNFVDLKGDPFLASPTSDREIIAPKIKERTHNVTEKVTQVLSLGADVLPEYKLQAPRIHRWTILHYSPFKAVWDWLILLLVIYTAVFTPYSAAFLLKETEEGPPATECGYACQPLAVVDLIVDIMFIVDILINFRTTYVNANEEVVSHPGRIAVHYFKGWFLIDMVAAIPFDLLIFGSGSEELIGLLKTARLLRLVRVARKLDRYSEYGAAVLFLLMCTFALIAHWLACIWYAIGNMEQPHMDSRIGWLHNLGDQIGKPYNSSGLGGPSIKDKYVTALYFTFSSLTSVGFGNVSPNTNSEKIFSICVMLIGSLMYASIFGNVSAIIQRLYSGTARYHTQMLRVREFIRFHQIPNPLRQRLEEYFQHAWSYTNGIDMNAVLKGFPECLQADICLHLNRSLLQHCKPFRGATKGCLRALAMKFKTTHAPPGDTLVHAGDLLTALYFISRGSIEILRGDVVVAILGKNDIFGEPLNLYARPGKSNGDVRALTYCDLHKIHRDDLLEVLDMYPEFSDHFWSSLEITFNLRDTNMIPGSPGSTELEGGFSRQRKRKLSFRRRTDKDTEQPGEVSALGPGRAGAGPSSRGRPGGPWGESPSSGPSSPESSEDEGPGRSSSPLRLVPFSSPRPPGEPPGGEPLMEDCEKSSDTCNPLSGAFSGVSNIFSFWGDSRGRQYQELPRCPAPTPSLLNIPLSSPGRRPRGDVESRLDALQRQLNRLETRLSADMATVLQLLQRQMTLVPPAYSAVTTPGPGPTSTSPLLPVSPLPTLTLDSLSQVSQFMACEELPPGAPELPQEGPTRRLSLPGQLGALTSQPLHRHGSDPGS
With `O=C(Nc1ccc(F)cc1)c1nc[nH]c1C(=O)O`, the “hERG current change (%, negative = inhibition) at 1uM” value came out at 18.5%.
For `CCN(c1ccccc1)S(=O)(=O)c1ccc2[nH]c(=O)[nH]c2c1` the value was 8.82%; for `NC(=O)c1ccccc1NC(=O)CN1CCN(Cc2ccccc2)CC1`, -77.7%; for `Cc1csc2nc3cc(C(N)=O)ccc3c(=O)n12`, 10.2%.
Regarding `CCOC(=O)c1nnn(-c2nonc2N)c1-c1ccc(F)cc1`, the “hERG current change (%, negative = inhibition) at 1uM” value came to 13.5%.
Next, `CCCCCCCNC1=CC(=O)CC(c2ccccc2)C1` (stereo not drawn): -63.2%; `CCN(CC)CCN(C(=O)c1ccc(C(=O)c2ccccc2)cc1)c1nc2c(OC)cccc2s1.Cl`: -33%; `Cc1ccc(C(=O)NCCN2C3=NC[C@H](C(C)C)N3C[C@H]2Cc2ccc(O)cc2)cc1Br`: 0.0506%.
Next, `CCN1C(=O)C(CC(=O)Nc2ccc(Cl)cc2)N(NC(=O)c2ccncc2)C1=S` (stereo not drawn): 12.2%; `OCC1(CCc2ccccc2)CCN(Cc2c(F)ccc(F)c2F)CC1`: 7.97%.
Next, `COc1ccccc1/C(C)=N/NC(=S)NCc1ccccc1`: 0.32%; `Cc1ccc(S(=O)(=O)c2cc3c(=O)n4cccc(C)c4nc3n(CC3CCCO3)c2=N)cc1C` (stereo not drawn): 12.9%; `O=C1N(Cc2cccc(Cl)c2)C[C@@H]2C[C@@H](c3cccn3-c3cccnc3)N3CCC[C@@]123`: 3.63%.
Regarding `c1cc2c3c(cccc3c1)C(N1CCCCC1)=N2`, the “hERG current change (%, negative = inhibition) at 1uM” value is reported as -44.8%.
Next, `COc1ccc(-c2[nH]ncc2CN2CCC(OCc3ccccn3)CC2)c(F)c1`: 2.13%.
For `CCN1/C(=C/C(C)=C/c2sc3ccccc3[n+]2CC)Sc2ccccc21.[I-]` the value was 10.6%; for `Cc1ccc(OCCC(=O)OCC(=O)c2c(N)n(CC(C)C)c(=O)n(C)c2=O)cc1`, -42.3%.
Next, `COc1cc(CN2CCN(c3cccc(C)c3C)CC2)cc(Br)c1O`: 1.25%.
Consider `CC1CCN(CCn2c(=S)[nH]c3ccccc3c2=O)CC1`, for which the “hERG current change (%, negative = inhibition) at 1uM” value is given as 1.9%.
Next, `CCOC(=O)N1CCN(C(=O)/C(=C/c2cccc3ccccc23)NC(=O)c2ccc(OC)cc2)CC1`: -10.5%; `Cc1cc(NC(=O)CCC(=O)N(Cc2cccnc2)C(C(=O)NC(C)(C)C)c2ccccc2Cl)no1` (stereo not drawn): 14.7%.
For `COc1ccccc1NC(=O)COC(=O)/C=C/c1ccc2c(c1)OCO2` the value was 9.01%; for `CC(NC(=O)c1ccc2c(c1)OCCO2)c1ccc(S(N)(=O)=O)cc1` (stereo not drawn), -3.42%.
Next, `CC(=O)N1C(=O)C2(C(C#N)=C(N)Oc3c2c(C)nn3-c2ccccc2)c2ccccc21` (stereo not drawn): 11%; `CCOC(=O)C1CCN(C2CCN(C(=O)c3oc4c(F)cccc4c3C)CC2)CC1`: -67%.
Turning to `CC1CN(C(C)C)C(C)CC1OC(=O)c1ccccc1` (stereo not drawn), the “hERG current change (%, negative = inhibition) at 1uM” value is 16.7%.
For `O=C(c1cc(-c2ccc(Cl)cc2)n(-c2cc(Cl)ccc2Cl)n1)N1CCOCC1` the value was -3.98%.
Take `COc1ccc(/C=C(/NC(=O)c2ccc(C)cc2)C(=O)NCc2ccncc2)cc1`: the “hERG current change (%, negative = inhibition) at 1uM” value is reported as -21.3%.
Next, `O=C(Nc1cc(C(=O)N2CCCC2)ccc1N1CCCC1)c1ccccc1F`: -82.8%.
Next, `Cc1cccc(C(=O)N/N=C/c2ccc(OC3CSC3)cc2)c1`: -59.8%; `Cc1ccc2c(CN3CCN(Cc4ccccc4)CC3)cc(=O)oc2c1`: -84%; `N#Cc1c(NC(=O)CCCN2C(=O)c3ccccc3C2=O)oc(-c2ccccc2)c1-c1ccccc1`: -0.65%.
For `Cc1ccc(C(=O)N/C(=C\c2ccc(-c3ccccc3[N+](=O)[O-])o2)C(=O)NCCN(C)C)cc1` the value was -29.7%; for `CC1Sc2n(c3ccccc3[n+]2C)N=C1c1ccccc1.[Br-]` (stereo not drawn), -16.8%.
With `Cc1cc(=O)oc2cc(OCC(=O)N3CCCC3)c(Cl)cc12`, the “hERG current change (%, negative = inhibition) at 1uM” value is 1.63%.
For the molecule `CC12CCC(=O)N1C(C(=O)Nc1cc(C(F)(F)F)ccc1N1CCOCC1)CS2` (stereo not drawn), the “hERG current change (%, negative = inhibition) at 1uM” value came to 10.5%.
For `COCCCN=Cc1c(-c2ccccc2)[nH]n(-c2nc3ccccc3s2)c1=O` the value was -55.9%; for `CCc1nnc(NC(=O)c2cc(S(=O)(=O)N3CCCCC3)ccc2C)s1`, 1.93%; for `Cc1ccc(S(=O)(=O)N2CCCCC2)cc1NC(=O)CN1CC=C(c2ccccc2)CC1`, -0.529%.
Next, `O=C(CN1CCc2ccccc2C1)Nc1ccccc1C(=O)NC1CC1`: 3.95%.
For the molecule `N#Cc1ccccc1CSc1ccc(-c2nc3ccccc3[nH]2)cn1`, the “hERG current change (%, negative = inhibition) at 1uM” value turned out to be 16.2%.
For `O=C1CCN(CCCc2ccccc2)CCN1[C@H](CO)Cc1ccccc1` the value was -12%; for `COc1ccc(/C=C(\NC(=O)c2ccc(Cl)cc2)C(=O)NCCCn2ccnc2)cc1OC`, 9.45%; for `CC1CCCN(CCCOc2ccc([N+](=O)[O-])cc2)C1.O=C(O)C(=O)O` (stereo not drawn), -77.4%.
For the molecule `COc1ccc(CCn2c(=N)c(C(=O)NC3CCCC3)cc3c(=O)n4ccccc4nc32)cc1`, the “hERG current change (%, negative = inhibition) at 1uM” value is recorded as -89.2%.
Turning to `CN1CCN(C(=O)c2ccc(Oc3ccc([N+](=O)[O-])cc3)cc2)CC1`, the “hERG current change (%, negative = inhibition) at 1uM” value is reported as -11.7%.
For `COCCCNCCC(CCC(C)C)c1ccc2c(c1)OCO2.Cl` (stereo not drawn) the value was -85.8%.
Next, `Cc1cccc(NC(=O)c2cc(NC(=O)c3ccccc3)ccc2N2CCCCC2)c1`: 3.79%; `COC(=O)c1ccc(COc2ccc(/C=N/NC(=O)C(=O)Nc3ccc(OC)cc3)cc2OC)o1`: 9.15%.
Next, `CCOc1ccc(N2C(=O)CC(N3CCN(C4CCc5ccccc5C4)CC3)C2=O)cc1` (stereo not drawn): -65.5%.
Turning to `Cc1nc2ccccn2c1CN(C)C(=O)C1CCC(=O)N(Cc2cccc(F)c2)C1` (stereo not drawn), the “hERG current change (%, negative = inhibition) at 1uM” value is -58%.
For `CC(=O)N1CCN(C(=O)COc2ccc(Br)cc2)CC1` the value was 3.21%; for `c1ccc(-c2nnc3sc(-c4cc5ccccc5o4)nn23)cc1`, 14.4%.
Next, `Cc1ccccc1Nc1nc2nonc2nc1N1CCOCC1`: 6.45%.
For `COc1cc(S(=O)(=O)n2cnc(C)c2)ccc1Cl` the value was 6.58%; for `O=C(C1CCC(=O)N1Cc1cccnc1)N1CCN(c2ccc(F)cc2)CC1` (stereo not drawn), 10.5%; for `COc1ccc(CNC(=O)COC(=O)CC2CC3CCC2C3)cc1OC` (stereo not drawn), 6.66%.
With `Cc1nc(NC(=O)CC(C)C)sc1-c1csc(Nc2ccc(Cl)cc2)n1`, the “hERG current change (%, negative = inhibition) at 1uM” value is reported as 12.5%.
Next, `NS(=O)(=O)c1ccc(CCNC(=O)c2ccccc2F)cc1`: 4.79%.
Next, `CN1CCCN(C(=O)c2ccc(Cl)s2)CC1`: -50.5%; `CCOC(=O)c1[nH]ncc1CN1CCCC(C(=O)c2cc(Cl)ccc2OC)C1` (stereo not drawn): -29.9%; `FCCCOc1ccc(/C=N/OCc2ccc(Cl)cc2Cl)cc1`: 9.53%.
For `COc1ccc(NC(=O)c2ccc(-n3cccn3)nc2)c(OC)c1` the value was 17.4%; for `COc1ccc(N(C(=O)c2ccccc2OC)C2C=CS(=O)(=O)C2)c(OC)c1` (stereo not drawn), 14.4%.
Turning to `Cc1[nH]c2ccccc2c1/C=C/c1nc2ccccc2c(=O)n1-c1cccc([N+](=O)[O-])c1`, the “hERG current change (%, negative = inhibition) at 1uM” value is 8.08%.
Next, `CCOC(=O)C1(CCCc2ccccc2)CCN(C(=O)COC)CC1`: 10.5%; `CCC(Oc1ccccc1)C(=O)N(C)CC(=O)N(CC(C)C)c1c(N)n(CC(C)C)c(=O)[nH]c1=O` (stereo not drawn): 7.85%; `O=C(Cc1ccc([N+](=O)[O-])cc1)Nc1ccc2c(c1)CCC2`: 10.4%.
For `c1ccc(-c2nc(NC3CCCC3)c3ccccc3n2)cc1` the value was 18.4%; for `COCc1cc(Sc2ccc(OC)cc2)nc(-c2ccccc2)n1`, 16.2%; for `Brc1ccc2c(c1)OCCOCCOCCOCCOCCO2`, -78.6%.
For `OCCC1CN(Cc2cccn2-c2nccs2)CCN1Cc1ccc(F)c(F)c1` (stereo not drawn), the “hERG current change (%, negative = inhibition) at 1uM” value was -85%.
For `O=C(O)C=C(Br)Br` the value was 7.58%; for `CN(C)S(=O)(=O)c1ccc(C(=O)NCC(C)(C)CN=C2NS(=O)(=O)c3ccccc32)cc1`, 1.35%; for `COc1ccc(CC2(CO)CCN(Cc3cccn3-c3ccccn3)CC2)cc1`, -84.2%.
For `CCOc1ccc(CN(C)CC(=O)NCc2ccccc2Cl)cc1` the value was -73.6%.
As for `Cc1cccc(NS(=O)(=O)c2cccs2)c1`, the “hERG current change (%, negative = inhibition) at 1uM” value is given as 10.7%.
For `CCC(C)N1C(=O)CCC1C(=O)N1CCN(c2ccccc2F)CC1` (stereo not drawn) the value was 17%; for `CCN(CC(=O)NCc1ccc(F)cc1)Cc1nc2cc(Cl)ccc2c(=O)[nH]1`, -52.5%.
For `Clc1ccc2c(N3CCCC3)ccnc2c1` the value was -25.9%; for `NS(=O)(=O)c1ccc(CCNc2nc(CN3CCOCC3)nc3sc4c(c23)CCC4)cc1`, 3.28%; for `COc1ccc(NC(=S)N2CCN(C(=O)c3ccco3)CC2)c(OC)c1`, 8.24%.
For `CCOC(=O)C1(Cc2cccc(OC)c2)CCN(Cc2cccn2-c2ccccn2)CC1` the value was -79.4%; for `Cc1c(C(=O)OCC(=O)NCc2ccco2)oc2ccccc12`, 10.1%.
Turning to `Cc1cc(C)n(-c2nnc(N3CCN(c4ccccc4)CC3)nn2)n1`, the “hERG current change (%, negative = inhibition) at 1uM” value was 4.59%.
For `COc1ccccc1S(=O)(=O)CC(O)COc1ccc(F)cc1Cl` (stereo not drawn) the value was 12.6%.
For `CC(=O)N1CCN(CC(=O)Nc2ccc([N+](=O)[O-])cc2Br)CC1` the value was -60.4%.
